From PubChem
TDP1 cell CPT: DT40-hTDP1 cell growth loss with CPT; hit rate 12% among 420,000; AID 686979; chicken DT40 Tdp1-/-;hTDP1 cells + 20 nM CPT, ATP luminescence, 48 h; Potency, µM (highest dose often 46.2 µM), inactives show at the highest dose activity change, negative = growth inhibition, actives largely listed as inhibitors; further: potency means the concentration at half of the fitted maximal effect; on the % scale 0 is the no-effect control and ±100 the full control effect; nearly all actives have a fitted effect of over 55% in size
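Cell growth measured by CellTiter-Glo luminescence after a minimum 48 h, 37 C compound exposure with 20 nM CPT in Tdp1-knockout DT40 cells stably expressing hTDP1, seeded 400/well; qHTS titration format.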
IL1B secr inh: blocks inflammasome-driven IL-1 beta release; THP-1 LPS/ATP IL-1B secretion, AlphaLISA, 16 h; stronger effect = lower value; hit rate 4.7% among 360,000; activity change, % at 57.5 µM; AID 743279; in the data active means activity change below about -50%; inconclusive means mostly about -30% to -49%; further: on the % scale 0 is the no-effect control and ±100 the full control effect
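Secreted IL-1B measured by AlphaLISA bead assay after 16 h compound exposure of THP-1 cells; compounds (final up to 57.5 uM) added 1 h before LPS (250 ng/mL) and ATP (1.25 mM) stimulation; lower signal means less secretion.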
TDP1 cell noCPT: qHTS for Inhibitors of human tyrosyl-DNA phosphodiesterase 1 (TDP1): qHTS in cells in absence of CPT; hit rate 15% among 420,000; AID 686978, 2013; DT40 Tdp1-/- hTDP1 cells, no CPT, ATP luminescence, 48 h; Potency, µM (titrated, usually from 46.2 µM), for inactives: at the highest dose activity change, negative = growth inhibition, most hits filed as inhibitors; further: potency means the concentration at half of the fitted maximal effect; on the % scale 0 is the no-effect control and ±100 the full control effect; nearly all actives have a fitted effect of over 55% in size
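Seeded 400 DT40-hTDP1 cells/well (vehicle DMSO, no 20 nM CPT); pinned compounds; ≥48 hr at 37 °C; CellTiter-Glo luminescence as viability measure.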
TGFb SMAD3 inh: blocks TGF-b signaling; hit rate 1.2% among 410,000; Potency, µM (doses to about 46.1 µM), for inactives: top-dose activity, negative = inhibition, most hits filed as inhibitors; HepG2 CAGA-GFP TGF-b/SMAD3 reporter, GFP fluorescence, 18 h; TGF-beta stimulated, 500 pg/mL final; further: potency means the concentration at half of the fitted maximal effect; on the % scale 0 is the no-effect control and ±100 the full control effect; nearly all actives have a fitted effect of over 65% in size
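GFP signal (ex488/em500-530) from TGF-beta-stimulated HEPG2 CAGA-GFP cells, 500 pg/mL final, 18 h at 37 degrees C in DMEM plus 1% FBS, normalized to unstimulated and DMSO-stimulated controls.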
HepG2 viability: kills HepG2 cells in TGF-b inhibitor counter-screen. HepG2 CAGA-GFP viability, ATP luminescence, 18 h. Potency, µM (doses to about 46.1 µM), without a hit: at the top dose activity change, negative = cytotoxicity, hits mostly cytotoxic. hit rate 0.76% among 410,000. AID 588856; further: potency means the concentration at half of the fitted maximal effect
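CellTiter-Glo luminescence gave cytotoxicity after 18 hours at 37 degrees C. The cells were HepG2 CAGA-GFP in 1% FBS DMEM, stimulated with 500 pg/mL TGF-beta after compound addition. %Activity was normalised to no-cell wells (complete cell-killing) and DMSO (no toxicity), and curves were fitted and classified.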
ASM inhibitor: blocks human secretory acid sphingomyelinase | AID 504937 | P17405 | hit rate 0.006% among 340,000 | Potency, µM (titrated, usually from 57.5 µM), for the others: top-dose activity change, negative = inhibition, most hits filed as inhibitors | placental ASM, HMU-PC fluorogenic substrate, 60 min; further: potency means the concentration at half of the fitted maximal effect
Target sequence (P17405 47-631 limits assumed): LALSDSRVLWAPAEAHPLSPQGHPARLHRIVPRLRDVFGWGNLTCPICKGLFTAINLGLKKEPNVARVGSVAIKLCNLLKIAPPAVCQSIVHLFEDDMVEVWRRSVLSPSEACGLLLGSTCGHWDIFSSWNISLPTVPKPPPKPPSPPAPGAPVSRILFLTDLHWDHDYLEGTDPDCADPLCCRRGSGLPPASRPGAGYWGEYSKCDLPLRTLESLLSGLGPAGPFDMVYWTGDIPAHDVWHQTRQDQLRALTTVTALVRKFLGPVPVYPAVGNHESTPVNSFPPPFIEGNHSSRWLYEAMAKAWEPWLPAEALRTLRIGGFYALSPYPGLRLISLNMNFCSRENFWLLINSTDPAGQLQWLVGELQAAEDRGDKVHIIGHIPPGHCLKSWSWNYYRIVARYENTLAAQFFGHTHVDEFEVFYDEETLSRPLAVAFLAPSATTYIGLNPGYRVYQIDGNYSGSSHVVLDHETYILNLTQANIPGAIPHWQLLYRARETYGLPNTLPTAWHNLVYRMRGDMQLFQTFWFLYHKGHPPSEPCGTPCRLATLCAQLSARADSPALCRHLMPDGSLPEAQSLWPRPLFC
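Human placenta-derived ASM enzyme was preincubated with compound for 10 minutes at room temperature, then given fluorogenic substrate HMU-PC0 (9 uM final) for 60 minutes at 37 °C; a pH 10 stop preceded fluorescence reading at Ex 386/Em 447 nm.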
Numbers without * were called inactive; ? = inconclusive; nt = not tested or not shown; [ ] = dose if it differs, or a comment. In the library only some 19% were active in any assay of this set; here they are far more common. Unless noted, the call rests on the fitted dose curve; in most records, active means well fitted curve in the direction sought with a large enough effect; inconclusive means small, poorly fitted or top-dose-only effect, or another doubt; inactive means no such curve, though single readings can be large; an effect the other way counts as inactive or inconclusive.

SMILES | TDP1 cell CPT | IL1B secr inh | TDP1 cell noCPT | TGFb SMAD3 inh | HepG2 viability | ASM inhibitor
C[C@H]1CN([C@@H](C)CO)S(=O)(=O)c2ccc(/C=C/c3ccccc3)cc2O[C@H]1CN(C)C(=O)NC1CCCCC1 | ? | -55* | 18µM* | ? | -5% | nt
OC1CCCN(CC(O)COc2ccc(-c3ccccc3)cc2)C1 (centres undefined) | ? | -26 | 23µM* | 0% | -21% | 4%
CC1(C(=O)Nc2cnc3ccccc3c2)CCN1C(=O)c1ccccc1CCc1ccccc1 (centres undefined) | ? | -10 | ? | ? | -36% | nt
Nc1nc2ccc(Cl)cc2cc1C(=O)NCCc1ccc(O)cc1 | ? | -7 | 18µM* | nt | nt | nt
COc1cccc(C(=O)Nc2ccc(-n3nncc3-c3ccccc3)cc2)c1 | ? | nt | ? | 0% | -19% | nt
Cc1ccc(C(=O)NC2CC2)cc1S(=O)(=O)N1CCOCC1 | -2% | -12 | 0% | -1% | 6% | 3%
CCOc1ccc(S(=O)(=O)NCC(c2ccc(N(C)C)cc2)N2CCCC2)cc1 (centres undefined) | ? | nt | 26µM* | 11% | -21% | nt
CC(=O)Nc1ccc(C(=O)N2CCCC(n3cc(C(=O)NCC(C)C)nn3)C2)cc1 (centres undefined) | 0% | nt | -6% | nt | nt | nt
COC(=O)c1ccc(Cn2nnc3c(=O)[nH]c(C4CCN(S(=O)(=O)c5cc(C)ccc5C)CC4)nc32)cc1 | 23µM* | 18 | ? | 7% | 6% | -11%
CCc1c(C)nc2ncnn2c1Nc1ccc(C)cc1 | ? | 4 | ? | -9% | -1% | 3%
COc1ccccc1CNc1nc(-c2ccco2)nn1S(C)(=O)=O | ? | nt | ? | -1% | -30% | nt
COc1ccc(C#CC2=CC(=O)CC(C)(C)C2)cc1 | ? | 0 | ? | -15% | -30% | nt
CC1CCCCC1NC(=O)COC(=O)c1ccc([N+](=O)[O-])o1 (centres undefined) | 10% | 12 | -10% | 3% | -8% | 0%
CC1Sc2n(c3ccccc3[n+]2C)N=C1c1ccccc1 (centres undefined) | 1.5µM* | -5 | 1.5µM* | -14% | -5% | -3%
COc1ccc(S(=O)(=O)N(C)c2ccc(C(=O)N3CCN(C)CC3)cc2)cc1 | -15% | 10 | -28% | 9% | 7% | -1%
C=CCNc1ncnc2c1[nH]c1ccc(Cl)cc12 | ? | -122* | 23µM* | ? | 2% | 1%
Cc1ccc(-n2nnnc2CNC(=O)C(C)(C)C)cc1C | -11% | nt | -10% | 7% | 0% | nt
COc1cc(F)ccc1-c1csc(C(C)(O)c2ccc(F)c(F)c2)n1 (centres undefined) | ? | 17 | 18µM* | ? | -41% | nt
CC1(C)C2CCC1(C)C(NC(=O)/C=C/c1ccccc1)C2 (centres undefined) | ? | -24 | 18µM* | 3% | -3% | -1%
CCOc1ccc(-c2nc(CSCC(=O)NC3CCN(Cc4ccccc4)CC3)c(C)o2)cc1 | 23µM* | -21 | ? | ? | -40% | nt
CCNC(=S)NNc1nnc(-c2ccccc2)c(-c2ccccc2)n1 | -28% | -4 | -23% | 2% | -5% | -2%
CCCSc1cc(N2CCN(C)CC2)nc(-c2ccc(OC)cc2)n1 | ? | -57* | ? | ? | -88% | -18%
Nc1c(S(=O)(=O)c2ccccc2)c2nc3ccccc3nc2n1/N=C/c1cccc(O)c1 | 15µM* | -72* | 23µM* | ? | -68% | 335%
Cc1ccc(C(=O)N2CC(C)SC2=Nc2cccc(S(=O)(=O)N(C)C)c2)cc1 (centres undefined) | 29µM* | 13 | ? | 27% | -2% | -1%
Cc1cccn2c(=O)cc(CSc3nnc(NC(=O)COc4ccccc4)s3)nc12 | 4% | nt | -13% | 2% | -1% | nt
SMILES | TDP1 cell CPT | IL1B secr inh | TDP1 cell noCPT | TGFb SMAD3 inh | HepG2 viability | ASM inhibitor
CCCCC[C@@H](C)N1C[C@H](COCc2ccccc2)Oc2cc(N3CCC[C@@H]3CO)ccc2S1(=O)=O | ? | -27 | 18µM* | nt | nt | nt
CC(C)[C@H](NS(=O)(=O)c1ccc2c(c1)OCCO2)C(=O)OCC(=O)Nc1ccccc1Cl | -2% | 19 | -10% | 0% | 2% | 1%
O=C(CCN1CCN(C(c2ccccc2)c2ccccc2)CC1)N/N=C/c1ccc(O)cc1O | 6.5µM* | 82 | 5.2µM* | -14% | -34% | 40%
C/C(=N\NC(=O)C1CC1)c1ccc(OC(F)F)cc1 | -1% | -20 | 4% | 7% | 0% | -2%
CCN(CC)C(=O)CSc1nc2cc3c(cc2c(=O)n1CCCC(=O)NCc1ccc(OC)cc1)OCO3 | ? | -26 | ? | 2% | -2% | -2%
Cn1c(=O)cc(OCC(=O)NCCCN2CCN(c3cccc(Cl)c3)CC2)c2ccccc21 | ? | -18 | 16µM* | -15% | -36% | 3%
CCC1CN(Cc2cccc3nccnc23)Cc2cc(OC)ccc2O1 (centres undefined) | 2%[9.04 µM] | nt | ? | nt | nt | nt
Cc1ccc(-c2nc3ccccc3[nH]2)cc1NC(=O)c1sc2cc(Cl)ccc2c1Cl | 8.2µM* | 0 | 16µM* | 22% | 5% | -3%
COc1cccc(Cn2c(=O)c(-c3cccs3)nc3cncnc32)c1 | -1% | nt | 8% | nt | nt | nt
CCOc1ccc(NC(=O)N(Cc2ccc(C)cc2)Cc2ccccn2)cc1 | -6% | -16 | ? | -14% | -63% | -1%
Cc1ccc(-c2cc(C(=O)N/N=C/c3cccnc3)n[nH]2)o1 | -1% | -14 | -29% | -16% | 1% | 0%
COC(=O)C(=Cc1ccc(OCc2ccc([N+](=O)[O-])cc2)c(OC)c1)C(=O)OC | 9.2µM* | -92* | 13µM* | ? | -62% | -2%
COC(=O)c1cc(C(=O)c2ccc(C(C)(C)C)cc2)c[nH]1 | ? | ? | 12µM* | -34% | -32% | -2%
O=C(Nc1ccc(O)cc1)c1ccc(C(=O)c2ccccc2)o1 | 25µM* | -17 | 20µM* | 10% | -25% | -1%
